{
  "source": "PubChem BioAssay AID687036",
  "about": "(The Scripps Research Institute Molecular Screening Center, 2013)",
  "note": "The campaign covered roughly 3,300 compounds. About 1,400 (42%) were called active. So high a share suggests a set chosen from earlier hits. The entries come from a sample that favours actives as a whole. Unmarked numbers belong to inactive results.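 Rule for the calls: active = mean inhibition across replicates above the hit cutoff derived for the earlier primary screen (cut at about 22% in these data); inactive = the rest.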",
  "data": [
    {"target": "Protein arginine N-methyltransferase 1 (Homo sapiens) (UniProt Q99873)", "sequence (Q99873 whole entry, looked up)": "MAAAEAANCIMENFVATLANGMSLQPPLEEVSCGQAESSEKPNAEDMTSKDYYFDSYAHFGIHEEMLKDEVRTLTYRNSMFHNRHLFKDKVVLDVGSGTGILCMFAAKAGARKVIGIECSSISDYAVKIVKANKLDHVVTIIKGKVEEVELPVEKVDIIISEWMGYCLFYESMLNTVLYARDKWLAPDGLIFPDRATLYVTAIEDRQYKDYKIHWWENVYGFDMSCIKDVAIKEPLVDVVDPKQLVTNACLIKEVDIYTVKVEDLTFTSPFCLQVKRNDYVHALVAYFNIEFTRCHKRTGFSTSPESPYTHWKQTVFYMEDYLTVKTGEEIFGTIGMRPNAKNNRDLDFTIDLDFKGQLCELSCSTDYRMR", "experiment": "PRMT1 methyltransferase inhibitors, confirmation, biochemical, fluorescence polarization, triplicate (AID 687036)", "conditions": "recombinant His-PRMT1, activity-based probe fluorescence polarization; at 2.79 µM; hits give high values", "values": [
      {"smiles": "O=C1NC(=O)N(Cc2ccco2)C(=O)/C1=C\\c1ccc(-c2ccc(F)cc2)o1", "inhibition": "52.9% (active)"},
      {"smiles": "Cc1cc(/C=C2/C(=O)NC(=O)N(Cc3ccco3)C2=O)c(C)n1-c1ccc(C(=O)O)cc1", "inhibition": "-1.23%"},
      {"smiles": "CCOC(=O)CC(SP1(=S)OCC2(CCCCO2)C(C2CCCCO2)O1)C(=O)OCC", "note": "(stereo unspecified)", "inhibition": "60.2% (active)"},
      {"smiles": "Cc1cc(N2CCNC[C@@H]2C)ccc1N1CC[C@H](O)C1", "inhibition": "4.59%"},
      {"smiles": "O=C1N=c2ccccc2=C/C1=C\\c1c(O)[nH]c(=S)[nH]c1=O", "inhibition": "55.4% (active)"},
      {"smiles": "COc1ccc(N2C(=O)/C(=C/c3ccco3)C(=O)NC2=S)cc1", "inhibition": "75.2% (active)"}
    ]}
  ]
}
